From the supplement of paper PMC13172266

What was measured:
Assay in all cases: cell proliferation relative to vehicle (% of vehicle); higher = less growth inhibition
Conditions in all cases: 72 h
[1] = tested on: U2932 TK216-resistant clone 2
Method in brief: (§1)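 Growth medium with 10% FBS at 37°C and 5% CO2 was used to culture U2932, an ABC-DLBCL line, in parental form and as two clones rendered resistant to an ETS-targeting agent by repeated exposure over almost a year. These cells received compounds from a 348-member targeted inhibitor library at 500 nM or 50 nM for 72 h, followed by 4 h of MTT, a 25% SDS stop and an absorbance read on a Cytation 3. The percentage of proliferating cells is reported relative to DMSO vehicle.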

[2] = tested on: U2932 TK216-resistant clone 3
Method in brief: as §1

U2932 parental = tested on: U2932 parental
Method in brief: as §1

Structure (SMILES)	cell proliferation ([1]; 50 nM)	cell proliferation ([1]; 500 nM)	cell proliferation ([2]; 50 nM)	cell proliferation ([2]; 500 nM)	cell proliferation (U2932 parental; 50 nM)	cell proliferation (U2932 parental; 500 nM)
O=C(Cc1ccc(-c2ccc(OCCN3CCOCC3)cc2)cn1)NCc1ccccc1	14.1	8.36	20.3	8.01	13.9	9.55
COc1cc(C(=O)N2CCC(N3CCN(C)CC3)CC2)ccc1Nc1ncc2c(n1)N(C)c1ccccc1C(=O)N2C	104	92.2	100	100	105	101
COCCOc1ccc2c(c1)ncn2-c1ccc2cccc(N3CCC(N)CC3)c2n1	107	106	103	94	99.8	90.4
CC[C@H](CO)Nc1nc(NCc2ccccc2)c2ncn(C(C)C)c2n1 [Roscovitine (Seliciclib,CYC202)]	105	102	107	107	99.6	106
CC(=O)c1c(C)c2cnc(Nc3ccc(N4CCNCC4)cn3)nc2n(C2CCCC2)c1=O	93.7	85.1	97.3	92.5	87.6	88.8
CCN(CC)CCCC(C)Nc1ccnc2cc(Cl)ccc12 (stereo not drawn) [Chloroquine Phosphate]	98.7	104	116	111	94.1	99.2
Cc1cn([C@H]2O[C@@H](CO)[C@H](O)[C@H]2F)c(=O)[nH]c1=O [Clevudine]	100	103	96.2	103	98.8	96.8
Cc1cnc(-c2cnc(NCCNc3ccc(C#N)cn3)nc2-c2ccc(Cl)cc2Cl)[nH]1	101	97.6	107	96.8	99.8	95
Oc1ccc(-c2nc(-c3ccc(F)cc3)c(-c3ccncc3)[nH]2)cc1	109	105	96.2	98.7	102	99.2
Oc1cccc(-c2nc(N3CCOCC3)c3oc4ncccc4c3n2)c1	97.4	45.4	94.2	46.3	92.1	48
CO[C@@H](C)Cn1c(=O)n(C)c2cnc3ccc(-c4cncc(C(C)(C)O)c4)cc3c21	79.1	23.8	79.2	30.9	80.4	33.6
CCCCC(C=O)NC(=O)C(CC(C)C)NC(=O)C(CC(C)C)NC(C)=O (stereo not drawn)	107	12.7	106	24.2	103	39.6
Cn1cncc1[C@@](N)(c1ccc(Cl)cc1)c1ccc2c(c1)c(-c1cccc(Cl)c1)cc(=O)n2C [Tipifarnib]	91.9	90.6	71.5	74.9	62.7	62.5
O=c1cc(-c2cccc3c2Sc2ccccc2S3)oc(N2CCOCC2)c1	108	102	98.8	95.3	102	103
CCCCCCCCCCCC1=C(O)C(=O)C=C(O)C1=O [Embelin]	90.5	98.8	103	103	100	89.7
CN(NC(=O)CC(=O)NN(C)C(=S)c1ccccc1)C(=S)c1ccccc1 [Elesclomol (STA-4783)]	0.164	-0.212	-0.901	-3.67	0.103	-1.37
CC(C)Oc1ccc(C(=O)N[C@H](CNC(=O)CN(C)C)Cc2ccc(-c3cn4cccc([C@H](C)O)c4n3)cc2)cc1Cl	45.4	15	34.3	14.4	47.6	14.6
CC(C)(C#N)c1cc(Cn2cncn2)cc(C(C)(C)C#N)c1 [Anastrozole]	99.8	108	103	101	105	96.7
Nc1ccn([C@@H]2O[C@H](CO)[C@@H](O)[C@@H]2O)c(=O)n1 [Cytarabine]	93.7	24	93.6	65.8	88.9	36
O=C1CCC(N2C(=O)c3ccccc3C2=O)C(=O)N1 (stereo not drawn) [Thalidomide]	105	106	104	101	103	101
Nc1cccc2c1C(=O)N(C1CCC(=O)NC1=O)C2=O (stereo not drawn) [Pomalidomide]	95.8	94.7	91	84.7	93.2	84.3
Oc1ccc(/C=C/c2cc(O)cc(O)c2)cc1 [Resveratrol]	102	111	102	106	103	101
CN(c1ncccc1CNc1nc(Nc2ccc3c(c2)CC(=O)N3)ncc1C(F)(F)F)S(C)(=O)=O	95.6	91.2	99.2	95.2	96.9	87.2
O=C(O)C(=O)O.[NH-][C@@H]1CCCC[C@H]1[NH-].[Pt+2] [Oxaliplatin]	104	99	105	96.6	96.8	93.2
Cc1cc(Nc2nc(N[C@@H](C)c3ncc(F)cn3)ncc2Cl)[nH]n1	116	108	105	117	96.7	91.5
COc1cc(Nc2nc3ccccc3nc2NS(=O)(=O)c2ccc(NC(=O)c3ccc(C)c(OC)c3)cc2)cc(OC)c1	98.5	106	104	103	105	104
C=CCc1ccc(O)c(-c2ccc(O)c(CC=C)c2)c1 [Honokiol]	108	111	104	102	100	106
CS(=O)(=O)c1cccc(CNc2nc(Nc3ccc4c(c3)CCC(=O)N4)ncc2C(F)(F)F)c1	110	101	103	98.3	90.5	82.6
